Test results: the supplement of paper PMC11383364

Test system: SUM149
Assay: percent difference in area under dose-response curve of relative cell number, RPMI vs HPLM; higher = drug relatively more effective in HPLM than RPMI (negative = less effective in HPLM)
Details: treatment time: 72 h; dose range: 10-point, 1 nM to 20 µM; media compared: RPMI vs HPLM

O=C(CCCCCCCn1cc(-c2cccnc2)nn1)Nc1ccccc1-c1ccccc1
percent difference in area under dose-response curve: 0.587%

OC(c1cc(C(F)(F)F)nc2c(C(F)(F)F)cccc12)C1CCCCN1 (centres undefined) [Mefloquine]
percent difference in area under dose-response curve: 3.47%

Clc1ccc(Nc2nnc(Cc3ccncc3)c3ccccc23)cc1 [Vatalanib_2HCl]
percent difference in area under dose-response curve: -4.56%

CCN(CCCOc1ccc2c(Nc3cc(CC(=O)Nc4cccc(F)c4)[nH]n3)ncnc2c1)CCOP(=O)(O)O [Barasertib]
percent difference in area under dose-response curve: -20.6%

CCC[C@H](Nc1nc(-c2ccc(NC(=O)NCC)c(OC)c2)ncc1C)c1cccnc1
percent difference in area under dose-response curve: -15.1%

O=C(Nc1c[nH]nc1-c1nc2ccc(CN3CCOCC3)cc2[nH]1)NC1CC1
percent difference in area under dose-response curve: -10.6%

O=c1[nH]cc(F)c(=O)[nH]1 [Adrucil]
percent difference in area under dose-response curve: 1.58%

CCCS(=O)(=O)Nc1ccc(F)c(C(=O)c2c[nH]c3ncc(-c4ccc(Cl)cc4)cc23)c1F [Vemurafenib]
percent difference in area under dose-response curve: 6.44%

Cn1cncc1[C@@](N)(c1ccc(Cl)cc1)c1ccc2c(c1)c(-c1cccc(Cl)c1)cc(=O)n2C [Tipifarnib]
percent difference in area under dose-response curve: -21.7%

C=C1/C(=C\C=C2/CCC[C@]3(C)[C@@H]([C@H](C)/C=C/[C@H](C)C(C)C)CC[C@@H]23)C[C@@H](O)C[C@@H]1O [Doxercalciferol]
percent difference in area under dose-response curve: -7.1%

NC(=O)CCCSc1nc(N)nc(-c2c(Cl)cc3c4c(cccc24)COC3)n1
percent difference in area under dose-response curve: -19.2%

CCn1c(-c2nonc2N)nc2c(C#CC(C)(C)O)ncc(OC[C@H]3CCCNC3)c21
percent difference in area under dose-response curve: 4.22%

O=C(NC1CCNCC1)c1n[nH]cc1NC(=O)c1c(Cl)cccc1Cl
percent difference in area under dose-response curve: -11.2%

CCN(CC)CCCCNc1ncc2cc(-c3cc(OC)cc(OC)c3)c(NC(=O)NC(C)(C)C)nc2n1
percent difference in area under dose-response curve: 1.69%

CCCCCCCCCCCCC/C=C/[C@@H](O)[C@H](CO)N(C)C [N_N_Dimethylsphingosine]
percent difference in area under dose-response curve: 6.06%

CN(CC(=O)N(Cc1ccc(C2CCCCC2)cc1)c1ccc(C(=O)O)cc1)S(=O)(=O)c1c(F)c(F)c(F)c(F)c1F
percent difference in area under dose-response curve: 3.06%

CC[n+]1c(-c2ccccc2)c2cc(N)ccc2c2ccc(N)cc21 [Ethidium_Bromide]
percent difference in area under dose-response curve: -18.5%

c1ccc2c(CCNc3ccc(Nc4ccncc4)cc3)c[nH]c2c1
percent difference in area under dose-response curve: -22.6%

CCNC(=O)c1noc(-c2cc(C(C)C)c(O)cc2O)c1-c1ccc(CN2CCOCC2)cc1
percent difference in area under dose-response curve: -30%

COc1ccc(COc2cc3oc(=O)c4cc(C(C)O)ccc4c3cc2OC)cc1 (centres undefined) [Palomid_529]
percent difference in area under dose-response curve: -0.0774%

Cc1[nH]c(/C=C2\C(=O)Nc3ccc(S(=O)(=O)N(C)c4cccc(Cl)c4)cc32)c(C)c1C(=O)N1CCN(C)CC1
percent difference in area under dose-response curve: -9.77%

O=S(=O)(N=Cc1c(O)ccc2ccccc12)c1cccs1
percent difference in area under dose-response curve: -2.44%

CCCCCCCC/C=C\CCCCCCCC(=O)NCCO [Oleylethanolamide]
percent difference in area under dose-response curve: 2.18%

Cc1nc2c(-c3cnc(N)nc3)nc(N3CCOCC3)nc2n1C(C)C
percent difference in area under dose-response curve: -7.54%

Cc1cc(=O)oc2c(C=O)c(O)ccc12
percent difference in area under dose-response curve: 5.18%

CCOc1ccn(-c2ccc(F)cc2)c(=O)c1C(=O)Nc1ccc(Oc2ccnc(N)c2Cl)c(F)c1
percent difference in area under dose-response curve: -1.99%

CC(=O)Nc1nc(C)c(-c2ccc(Cl)c(S(=O)(=O)NCCO)c2)s1
percent difference in area under dose-response curve: -8.79%

S=c1nc[nH]c2nc[nH]c12 [6_Mercaptopurine]
percent difference in area under dose-response curve: -31.7%

O=C(NOCC1CC1)c1ccc(F)c(F)c1Nc1ccc(I)cc1Cl
percent difference in area under dose-response curve: 4.08%

CC(C)(C)c1cnc(CSc2cnc(NC(=O)C3CCNCC3)s2)o1
percent difference in area under dose-response curve: -3.83%

Cc1cccc(CC(=O)N2CCc3c2ccc(-c2cn(C)c4ncnc(N)c24)c3F)n1
percent difference in area under dose-response curve: -5.2%

COc1cc(/C=C/C(=O)N2CCC=CC2=O)cc(OC)c1OC [Piperlongumine]
percent difference in area under dose-response curve: -18.1%

COc1ncc(-c2ccc3nccc(-c4ccnnc4)c3c2)cc1NS(=O)(=O)c1ccc(F)cc1F
percent difference in area under dose-response curve: -12.4%

CN1CCN(c2ccc(OC(F)(F)F)c(Nc3ncc4c(n3)-c3c(c(C(N)=O)nn3CCO)CC4)c2)CC1
percent difference in area under dose-response curve: -12.8%
